Compound activity: PubChem BioAssay, several laboratories
A selection: hits, their analogues and other compounds. The true share with any hit is near 5.9%.
ABHD5 PLIN5 PPI: ABHD5-PLIN5 protein interaction inhibition; Q00G26+Q8WTS1; Split G. princeps luciferase complementation, luminescence, 4 h; inhibition, % at 4 µM; hit rate 0.78% among 360,000; AID 602281;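 active means inhibition above the mean inhibition across every tested compound plus 3 SD, cut at about 22% in these data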;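 further: 0% = DMSO only wells and the 100% control is not disclosed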
PRMT1 inh: PRMT1 (human) inhibition, primary screen; inhibition, % at 2.79 µM; recombinant PRMT1, activity-based probe fluorescence polarization; Q99873; hit rate 1.3% among 370,000;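 active means inhibition above about 21% made by adding two undisclosed values, limit read from the data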
Target sequence (Q99873 whole entry, looked up): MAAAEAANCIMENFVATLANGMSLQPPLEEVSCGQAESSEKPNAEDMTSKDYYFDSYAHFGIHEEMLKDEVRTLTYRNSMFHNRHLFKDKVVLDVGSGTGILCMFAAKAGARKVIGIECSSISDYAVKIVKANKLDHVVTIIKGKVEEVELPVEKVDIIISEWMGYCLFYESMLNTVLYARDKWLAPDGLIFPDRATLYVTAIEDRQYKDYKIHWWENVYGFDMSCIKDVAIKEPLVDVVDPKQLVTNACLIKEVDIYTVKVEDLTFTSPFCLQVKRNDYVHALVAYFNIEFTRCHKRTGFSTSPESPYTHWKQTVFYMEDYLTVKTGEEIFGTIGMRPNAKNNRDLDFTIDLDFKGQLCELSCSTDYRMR
LANA-H2B inh: blocks KSHV LANA binding to histone H2A/H2B | Q9QR71 | cell-free LANA-H2A/H2B peptide, fluorescence polarization | inhibition, % (concentration not given with the values) | hit rate 0.6% among 320,000 | AID 2629; in the data active means inhibition mostly above about 10%, no sharp cut-off; inactive means mostly below about 6.7%
Rtt109 HAT inh: inhibitors of Candida albicans Rtt109/Vps75 histone acetyltransferase; Q5AAJ8; purified Rtt109/Vps75, ThioGlo CoA-SH fluorescence, 4 h; inhibition, % at 34.9 µM; hit rate 0.16% among 330,000; AID 540336;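 active means inhibition of at least 50% in every replicate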
rCAG binder: binds r(CAG) RNA repeats | hit rate 1.3% among 370,000 | inhibition, % at 3 µM | r(CAG) RNA repeat, TO-PRO-1 dye displacement fluorescence;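 active means inhibition above the plate cutoff, the mean of all test compounds on that plate plus 3 SD, cut at about 35% in these data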;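 further: 0% = DMSO alone and 100% = 100 µM mitoxantrone as full dye displacement; higher means more dye released from RNA so lower well fluorescence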
ALR H2O2 inh: human ALR oxidase inhibition via reduced H2O2 | inhibition, % (test concentration not listed) | hit rate 3.8% among 290,000 | AID 485317 | purified ALR, DTT oxidation, H2O2 HRP-luminol luminescence;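 active means mean replicate inhibition above about 79%, with every replicate also reaching it, limit read from the data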
Target sequence (P55789 whole entry, looked up): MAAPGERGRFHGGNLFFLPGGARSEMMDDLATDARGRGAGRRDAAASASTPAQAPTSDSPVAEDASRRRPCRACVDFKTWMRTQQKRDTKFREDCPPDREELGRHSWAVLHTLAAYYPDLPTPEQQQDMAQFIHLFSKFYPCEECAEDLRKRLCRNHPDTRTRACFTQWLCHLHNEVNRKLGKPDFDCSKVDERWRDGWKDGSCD
* hit, by the source's call; ? = inconclusive; · = no result given.

SMILES	ABHD5 PLIN5 PPI	PRMT1 inh	LANA-H2B inh	Rtt109 HAT inh	rCAG binder	ALR H2O2 inh
CCOc1cc(CNc2ncc(-c3ccc(OC)cc3)n2C)ccc1O	-1.7	1.7	-0.2	8.8	1.8	78.1*
O=C(O)COc1ccc(Nc2ccccc2)cc1	-3.9	15.3	10.2	4.7	10.5	99.4*
Fc1ccc(-c2csc(=S)[nH]2)cc1	-22.7	22.4*	-1.0	41.5	2.0	19.9
CNc1nc(N)c(C(=O)C23CC4CC(CC(C4)C2)C3)s1	-4.6	-1.4	-6.0	-2.6	-1.4	98.4*
O=C1c2ccccc2C(Nc2ccc3c(c2)OCCO3)N1Cc1ccccc1 (centres undefined)	-5.8	·	0.5	-3.5	·	97.6*
COC(=O)[C@@]12CCCCC3=C1N(CCC3)C(=O)[C@H]2CC(=O)NCc1cccs1	·	1.4	·	·	-0.4	·
CCN(CC)c1cccc(OCC(=O)N2c3ccccc3CC2C)c1 (centres undefined)	-3.9	-2.3	2.8	-3.7	-7.4	98.2*
Nn1c(SCC(=O)Nc2cccc(C(F)(F)F)c2)nncc1=O	-2.0	9.9	4.8	-14.2	2.4	97.4*
O=C(O)[C@H](Cc1ccccc1)NC(=O)N1CCN(c2ccc(F)cc2)CC1	1.1	8.8	3.0	7.4	-3.0	98.0*
O=[N+]([O-])c1ccc(Nc2ccc(N3CCOCC3)cc2)c([N+](=O)[O-])c1	2.3	0.3	-3.5	11.4	0.9	98.6*
COc1ccc(C2CC(c3cccc(OC)c3)n3nc(N)nc3N2)cc1 (centres undefined)	7.2	0.2	2.1	-3.4	1.6	-6.2
Cc1ccc(C(=O)CSc2cc(C)[nH]c(=O)n2)cc1	-18.2	11.1	-0.2	5.1	15.3	98.6*
CC1=C(C(=O)N2CCOCC2)CC(CC(=O)NC2CC2)C(=O)N1Cc1ccc(F)cc1 (centres undefined)	1.8	4.8	·	·	0.8	·
Cc1nn(S(=O)(=O)c2ccc(Cl)cc2)c(C)c1Sc1ccc([N+](=O)[O-])cc1	0.7	2.1	11.9*	-7.5	-0.5	0.0
O=S1(=O)CC2c3ccccc3CN2CN1CCc1ccccc1 (centres undefined)	·	6.7	·	·	4.2	·
C[C@H]1CN([C@@H](C)CO)C(=O)CCCn2cc(nn2)CO[C@@H]1CN(C)S(=O)(=O)c1ccccc1F	·	0.3	·	·	0.5	·
C=C1CC(C(=O)N/N=C/c2ccc(O)cc2)C1	-4.4	7.2	3.5	-2.1	-2.6	99.7*
COc1cc([C@@H]2CC=C(C(=O)O)[C@H](c3ccc(F)cc3)N2S(=O)(=O)c2ccc(C)cc2)cc(OC)c1OC	-11.7	-1.7	0.6	-5.4	29.5	-6.6
CCc1ccc(/C=N/Nc2ncnc3nc[nH]c23)cc1	2.3	-3.3	-1.4	8.5	1.6	80.8*
CCOC(=O)N1CCN(C(=O)CSCC(=O)Nc2nc(-c3ccc(C)cc3)cs2)CC1	6.7	-6.4	-1.4	4.8	0.3	99.0*
O=C(CCn1nnc2ccccc21)N1CCN(c2ccc(F)cc2)CC1	·	-2.6	·	·	-0.1	·
C/C(CC1CC(COCC(C)C)OC1=O)=N\Nc1nc(-c2ccccc2)cs1 (centres undefined)	-17.0	17.2	-0.9	9.0	21.4	97.7*
COC(=O)C(N)Cc1ccc(O)c(O)c1 (centres undefined)	-1.6	20.0	0.9	3.2	2.8	99.2*
O=C(Cc1cccs1)OCC(=O)c1ccco1	5.2	2.1	9.9	-13.8	13.0	13.4
Cc1cc(C)nc(NS(=O)(=O)c2ccc(N/C=C\C(=O)c3ccc(Cl)cc3)cc2)n1	-8.9	2.8	1.3	-7.1	23.2	36.1
SMILES	ABHD5 PLIN5 PPI	PRMT1 inh	LANA-H2B inh	Rtt109 HAT inh	rCAG binder	ALR H2O2 inh
O=C(Nc1nnc(-c2ccc3c(c2)CCCC3)o1)c1ccc(Cl)cc1Cl	-2.0	-3.7	-2.9	-5.9	56.6*	·
Cc1c(C)c2ccc(OC(C)C(=O)N[C@@H](Cc3c[nH]c4ccccc34)C(=O)O)c(C)c2oc1=O (some centres undefined)	2.9	-3.5	-1.5	6.3	33.6	-3.5
CCn1c(COc2ccccc2)nnc1SCC(=O)Nc1ccc(S(=O)(=O)Nc2cc(C)nc(C)n2)cc1	·	-4.2	·	·	23.3	·
COc1ccc(S(=O)(=O)N2Cc3ccccc3CC2C(=O)Nc2ccc(O)cc2)cc1OC (centres undefined)	-0.2	3.7	-2.0	-5.8	2.9	95.3*
CN(C)CC(=O)N[C@H]1C[C@@H]2O[C@@H](CO)CC[C@@H]2O[C@@H]1CCc1ccc(-c2ccc(F)cc2)cc1	·	-5.2	·	·	-3.4	·
CCc1c2c3n4c1CCC[C@@H]4C[C@@H]3O[Si](C(C)C)(C(C)C)OC(C)C2=O (some centres undefined)	·	-2.6	·	·	·	·
CCCCOc1ccc(-c2nc(=S)[nH][nH]2)cc1	-19.1	22.2*	-2.0	-5.1	5.9	98.8*
CCCCn1nc(NS(=O)(=O)c2cccc3nonc23)c2cc3cccc(C)c3nc21	1.6	1.0	7.9	3.8	74.3*	98.3*
O=C(Nc1ccc(Cl)cc1)Nc1ccccc1C(=O)N1CCCC1	·	-1.8	·	·	3.2	·
CCOC(=O)C1C(=O)CC(C)(O)C(C(=O)OCC)C1/C=C/c1ccccc1 (centres undefined)	-6.7	2.4	81.5*	5.5	-1.7	·
Cc1ccc2nc(-c3ccccc3)cn2c1	-2.0	0.1	1.6	-3.5	1.1	37.9
CC(C)OP(=O)(OC(C)C)C(O)c1ccc(N(C)C)cc1 (centres undefined)	-3.9	-8.5	-0.2	2.3	-3.9	97.3*
COc1ccc(-c2csc(NC(=O)CSCc3c(C)noc3C)n2)cc1OC	6.8	-2.2	-4.9	-7.1	2.9	-8.5
O=[N+]([O-])c1cccc(-c2n[nH]c(=S)n2Cc2ccccc2)c1	-3.2	1.3	-3.6	1.0	0.8	?
O=C(NC(c1ccc(Cl)cc1)c1ccccn1)C1CCN(CCOc2ccc(Cl)cc2Cl)CC1 (centres undefined)	-5.0	2.4	·	·	2.6	·
COc1ccc(CCN2CC(C(=O)OCC(=O)N(C)CC(=O)Nc3ccccc3Cl)CC2=O)cc1OC (centres undefined)	-3.0	1.5	·	3.7	-4.6	·
COc1cccc(-c2csc(NC(=O)C3CC3)n2)c1	-4.4	-2.2	2.6	4.2	-2.2	1.4
N#CCC(=O)Nc1nc(-c2ccc3c(c2)OCCO3)cs1	-2.3	-2.1	-0.6	·	33.7	99.5*
CSc1ccc(/C=C2\C(=N)N3N=C(CC(=O)N4CCCCC4)SC3=NC2=O)cc1	0.4	-0.8	-5.9	-0.4	24.9	96.3*
COc1ccc(CC(=O)Nc2ccc(OC)c(NC(=O)c3ccco3)c2)cc1	6.5	-1.8	31.2*	-9.9	4.5	-11.7
O=C(Nc1ccc(S(=O)(=O)NC2=NCCCCC2)cc1)c1ccc([N+](=O)[O-])s1	-11.0	4.8	2.4	3.5	17.7	-44.0
COc1ccc(-c2csc3ncn(-c4ccc(C)cc4)c(=O)c23)cc1OC	5.7	-2.5	2.8	-0.8	-2.5	·
Cc1cc(C(=O)Nc2nnc(C3CCCCC3)s2)no1	1.5	-2.7	1.2	-5.3	-0.6	86.4*
c1ccc2c(C[C@@H]3CNCCN3CCC34CC5CC(CC(C5)C3)C4)cccc2c1	-1.3	3.1	0.8	-8.3	15.9	-19.0
